# Screens deposited in PubChem BioAssay by several laboratories.
# APP 5UTR inh – APP translation inhibition; SH-SY5Y APP 5'UTR-luciferase reporter, luminescence; inhibition, % at 2 µM; 0.82% of 190,000 active; AID 1285;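 active = inhibition above a set limit, derived from the sample mean plus 3 SD, cut at about 45% in these data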
# KLF5 inh – kruppel-like factor 5 inhibition. 0.23% of 290,000 active. DLD-1 KLF5 promoter-luciferase reporter, luminescence. inhibition, % at 5 µM;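 active = inhibition above a per-plate limit of that plate's mean compound inhibition plus 3 SD, cut at about 60% in these data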;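 also: 0% = DMSO wells and 100% = LY294002 at 200 µM; higher means less KLF5 promoter-driven luciferase light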
# BaF3 parental – reduces parental Ba/F3 cell viability, JAK2V617F counter-screen. CellTiter-Glo ATP luminescence. inhibition, % at 5.6 µM. 1.1% of 220,000 active. AID 1486;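 active = inhibition above a per-campaign cutoff, the mean inhibition of all tested compounds plus 3 SD, cut at about 27% in these data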;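 also: 0% = DMSO wells and 100% = JAK Inhibitor I control wells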
# Ba/F3 V617F tox – lowers viability of Ba/F3 cells expressing EpoR and JAK2V617F; ATP luminescence; inhibition, % at 5.6 µM; 1.1% of 220,000 active; AID 1446;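 active = inhibition above the campaign mean plus 3 SD over all tested compounds, cut at about 24% in these data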;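 also: cytokine-independent growth of Ba/F3 cells driven by EpoR plus mutant JAK2; 0% = DMSO-treated cells and 100% = JAK inhibitor I control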
# IEC-6 cytotox – kills IEC-6 intestinal cells in KLF5 counter-screen; IEC-6 cytotoxicity, luminescence viability; inhibition, % at 5 µM; 0.78% of 290,000 active; in the data active = inhibition above about 22%;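 also: 0% = plate median of test compound wells and 100% = cytotoxic reference compound wells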
# aSyn UTR inh – 5' untranslated region of α-synuclein, MLPCN primary screen; inhibition, % (tested at 7.5 µM); 0.82% of 300,000 active; AID 1813; alpha-synuclein 5'UTR reporter, inhibitor activity; in the data active = inhibition above about 60%;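 also: H4 neuroglioblastoma cells stably carrying SNCA 5'UTR luciferase fusion; 0% = DMSO wells and 100% = positive control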
# * = called active by the depositor; · = not tested or not shown. Shown are actives, neighbours in structure and some others; about 2.2% of the full set was active somewhere.
SMILES,APP 5UTR inh,KLF5 inh,BaF3 parental,Ba/F3 V617F tox,IEC-6 cytotox,aSyn UTR inh
N/C(=N\OC(=O)c1cc([N+](=O)[O-])ccc1Cl)c1ccccn1,·,-53,-4,-2,-5,-82
COc1ccc(C)cc1NC(=O)C(c1ccccc1)N1CCNC(=O)C1 (centres undefined),-10,-17,5,2,0,-17
CCN(Cc1ccccc1)S(=O)(=O)c1ccc(C(=O)Nc2nnc(-c3ccccc3OC)o2)cc1,25,-3,2,-2,-5,67*
Cc1cccc2sc(NC(=O)c3cccc(S(=O)(=O)N4CCc5ccccc54)c3)nc12,2,-8,1,0,0,-1
COc1cc(C2C(C#N)=C(N)Oc3cc(O)ccc32)cc(OC)c1OC (centres undefined),94*,4,1,-2,0,58
CCn1ccc(=N)cc1,-16,13,5,3,0,1
COc1ccc(NC(=O)CCNS(=O)(=O)c2cccc3nonc23)cc1,·,-29,·,·,0,-16
CCOC(=O)c1sc(NS(=O)(=O)c2ccccc2Cl)nc1C,-8,-3,51*,4,3,17
Cn1c(N=Nc2ccccc2)nc2ccccc21,-180,-190,31*,31*,38*,-19
CCC(=O)N1CCN(c2ccc(NC(=O)c3ccco3)cc2Cl)CC1,·,-59,·,·,2,-43
Cc1nn(C)c(NC(=O)c2ccc(Cl)cc2Cl)c1Br,·,-4,·,·,-4,-1
CCOc1ccc2nc(NC(=O)c3ccc(OCC4CCCO4)cc3)sc2c1 (centres undefined),-78,-57,60*,56*,-5,-99
O=C(CCc1ccccc1)Nc1ccccc1F,·,-122,0,-3,-2,-135
CC(C)N1CCc2c(sc(NC(=O)c3nc4ccccc4s3)c2C(N)=O)C1,-7,-3,4,4,9,-58
CCCN(Cc1ccccc1)C(=S)Nc1cccc(C(F)(F)F)c1,4,-11,33*,34*,-1,-1
CCCCOc1ccc(CN=C(N)N)cc1Cl,·,-15,35*,15,8,15
O=S(=O)(Nc1cc(Sc2cccc3cccnc23)c(O)c2ccccc12)c1ccccc1,75*,13,3,-1,98*,-139
O=C(O)c1cc(Cl)c2c(c1)OCO2,·,8,-2,-4,-6,-12
COc1ccc(CCNC(=S)c2ccccc2)cc1OC,·,-7,·,·,-1,-3
CCOc1cccc2sc(N3CCN(C(=O)c4ccc5ncsc5c4)CC3)nc12,·,·,·,·,·,14
CN1/C(=C\C(=O)COC(=O)Cn2nnc(-c3ccccc3)n2)C(C)(C)c2ccccc21,15,-19,63*,63*,3,31
CCc1ccc(CC2S/C(=C(\C#N)C(C)=O)NC2=O)cc1 (centres undefined),6,-6,0,-4,70*,20
COc1cccc(/C=N/Nc2ccc(S(=O)(=O)O)cc2)c1O,-14,-2,3,-4,0,-3
CCCOc1ccc(C(=O)NNC(=S)NC(=O)CC)cc1,-2,-6,1,5,8,85*
COC(=O)c1cccc(Cn2c(Cl)c(/C=N/Nc3ccccc3C)sc2=O)c1,46*,4,0,-3,-6,-2
SMILES,APP 5UTR inh,KLF5 inh,BaF3 parental,Ba/F3 V617F tox,IEC-6 cytotox,aSyn UTR inh
COP(=O)(OC)c1nc(-c2cccc3ccccc23)oc1N1CCOCC1,-28,-23,28*,-1,5,15
Cc1onc(-c2ccccc2Cl)c1C(=O)N1CCN(c2cccc(Cl)c2)CC1,-8,·,·,·,·,67*
CCC(=O)NC(c1ccc(OC)cc1)c1cc(Cl)c2cccnc2c1O (centres undefined),64*,-5,-1,-2,2,81*
Cc1cc(Cn2nc(-c3ccccc3)cc2C(=O)NCc2cccs2)on1,·,·,·,·,·,12
CC(C)N(Cc1nccn1C)C(=O)c1cc(COc2ccc(-n3cncn3)cc2)on1,·,-11,·,·,2,14
O=C(Cn1nc(-c2cccc(Cl)c2)ccc1=O)NCC1COCCO1 (centres undefined),·,·,·,·,·,12
O=C(C[n+]1cc(-c2ccc(Br)cc2)n2c1CCCCC2)c1ccccc1,16,-11,49*,38*,-2,-15
